# Source: PubChem BioAssay AID463173 (ICCB-Longwood Screening Facility, Harvard Medical School, 2010)
# Out of some 52,000 compounds screened, about 4,300 (8.3%) were called active. This is one part of a sample in which actives are shown more often than they occur. A number with no mark means an inactive call. Rule as the data show it: active = survival mostly below about 52% (no sharp cut-off); inactive = mostly above about 56%.
# System: DeltatarO mutant
# Test: growth inhibition of S. aureus wild type versus tarO mutant, primary screen, teichoic acid synthesis inhibitors, RN4220, OD600 (AID 463173)
# Conditions: OD600, 18 h, stronger effect = lower value, screened at 18.75 µg/mL (by protocol)
row,Structure (SMILES),survival
1,COc1cc(Cn2c(=O)sc3ccccc32)ccc1OC(C)C,40% (active)
2,COc1ccc(-n2c(SCC(=O)NCc3ccc(C)cc3)nc3n[nH]c(C)c3c2=N)cc1,87%
3,COCCCNC(=O)c1ccc2c(c1)nc(C)n2-c1cccc(C)c1,69%
4,COC(=O)Cn1c(C(O)c2ccccc2)nc2ccccc21 (stereo not given),71%
5,CC1CCN(S(=O)(=O)c2nnc(NC(=O)c3cccc(F)c3)s2)CC1,31% (active)
6,COc1ccc(C(C(=O)NC2CCCC2)N(Cc2ccco2)C(=O)Cn2nc(C(F)(F)F)c3c2CCCC3)cc1 (stereo not given),91%
7,CCOC(=O)c1c(S(=O)(=O)N2CCC(C(=O)Nc3ccc(OCC)cc3)CC2)c(C)n(C)c1C,99%
8,COC(C(=O)Nc1ccc2c(c1)OCCO2)c1ccccc1 (stereo not given),87%
9,CC(=O)Nc1cccc(NC(=O)Cn2cnc3c2c(=O)n(C)c(=O)n3C)c1,70%
10,Cc1cccc(OCC(=O)Nc2ccc3oc(-c4ccccc4F)nc3c2)c1,57%
11,O=C(Nc1c(-c2ccc(F)cc2)nc2ccccn12)c1cccc(F)c1,146%
12,CC(C)(C)C1CCc2nc(NC(=O)COc3ccccc3[N+](=O)[O-])sc2C1 (stereo not given),106%
13,COc1ccc(C(=O)Nc2cc3cc(Cl)ccc3oc2=O)cc1OC,73%
14,O=C1c2ccccc2-c2n[nH]c(=S)nc21,64%
15,O=C(Cn1nc(-c2ccc(Cl)cc2)ccc1=O)NCc1ccccc1Cl,70%
16,Cc1cc(C)c(NC(=O)CSc2nccn2Cc2ccco2)c(C)c1,76%
17,Cn1c(=O)c2c(nc(N3CCOCC3)n2Cc2ccccc2Cl)n(C)c1=O,46% (active)
18,Cc1cc(C)c2oc(-c3ccc(C)c(NC(=O)/C=C/c4ccco4)c3)nc2c1,45% (active)
19,O=C(O)CCc1nnc2cnc3ccccc3n12,171%
20,COc1ccc(-n2nc(C(=O)N3CCN(c4cccc(C)c4)C(C)C3)c3c4ccccc4n(C)c3c2=O)cc1 (stereo not given),76%
21,CCCOc1ccc(Oc2nc(NCC(C)C)nc(N3CCOCC3)n2)nn1,74%
22,O=C(Cc1cccs1)NC1CC(=O)N(c2ccc(F)cc2)C1 (stereo not given),99%
23,CCCS(=O)(=O)N1CCCC(C(=O)NCCOC)C1 (stereo not given),55%

row,Structure (SMILES),survival
1,COc1ccc(CNC(=O)c2cc3c(=O)oc4ccc(C)cc4c3s2)c(OC)c1,86%
2,COc1cccc(NC(=O)CC(C)S(=O)(=O)c2ccc3c(c2)NC(=O)CO3)c1 (stereo not given),115%
3,CC(=O)Nc1ccc(C(=O)Nc2ccc3c(c2)N(C2CCCC2)C(=O)c2ccccc2S3)cc1,-4% (active)
4,CCOc1ccc(NC(=O)C(NS(=O)(=O)c2ccc3c(c2)CCN3C(C)=O)C(C)C)cc1 (stereo not given),124%
5,O=C(CCC1N=C2c3ccccc3N=C(SCc3ccc(F)cc3)N2C1=O)NCc1cccs1 (stereo not given),135%
6,CCC1CN(C(=O)NCc2ccc(F)cc2)c2cc(Cl)ccc2O1 (stereo not given),39% (active)
7,CCOC(=O)c1ccc(N2C(=O)c3n[nH]c(C)c3C2c2ccc(C(C)(C)C)cc2)cc1 (stereo not given),87%
8,CCCSc1nnc2c(n1)OC(c1sccc1C)Nc1ccccc1-2 (stereo not given),79%
9,Cc1ccn2c(Nc3ccc4c(c3)OCO4)c(-c3ccc(N(C)C)cc3)nc2c1,101%
10,CCCCN(C)C(=O)CSc1nc2ccccc2nc1Cc1ccc(C)cc1,32% (active)
11,Cc1ccc(OCC(=O)Nc2cc(-c3nc4ccccc4[nH]3)ccc2C)c(C)c1,78%
12,COc1ccc(NC(=O)c2cc(-c3ccc(F)cc3)no2)cc1OC,71%
13,CC(C)CC(=O)Nc1nnc(S(=O)(=O)N(CC(C)C)c2ccccc2)s1,111%
14,O=C(CC(c1ccccc1)c1ccccc1)N1CCN(Cc2ccc3c(c2)OCO3)CC1,67%
15,CCCCN1CC(c2nc3ccccc3n2CCCCOc2cccc(C)c2C)CC1=O (stereo not given),2% (active)
16,O=C(CCC(=O)N1CC2CCCN2c2ccccc21)NCc1ccccc1F (stereo not given),131%
17,COC(=O)c1ccc(NC(=O)CSc2nc(C)cc(C)c2C(=O)Nc2ccccc2)cc1,44%
18,CC(=O)N1c2ccc(S(=O)(=O)NCCC(=O)Nc3ccc(Br)c(C)c3)cc2CC1C (stereo not given),90%
19,CCS(=O)(=O)c1ncc(N(Cc2ccccc2)Cc2ccco2)c(C(=O)Nc2cccc(Cl)c2C)n1,60%
20,CCOC(=O)c1ccc(NC(=O)C2Cc3ccccc3CN2S(=O)(=O)c2ccc(Cl)cc2)cc1 (stereo not given),53%
21,COc1ccc(C)cc1NC(=O)CSc1nc2ccccc2nc1N1CCOCC1,73%
22,O=c1c2sc3ccccc3c2n(Cc2ccccc2)c(=O)n1CCc1ccccc1,71%
23,Cc1oc2cc3oc(=O)c(CC(=O)NCc4ccccc4)c(C)c3cc2c1C,73%

row,Structure (SMILES),survival
1,CCCCN1C(C(=O)c2ccccc2)=C(OC(=O)CC)c2ccccc2S1(=O)=O,-4% (active)
2,Cc1ccc(NC(=O)CSc2nnc(-c3ccc([N+](=O)[O-])cc3)o2)c(C)c1,73%
3,CCCCn1c(SCC(=O)Nc2ccc(OCC)cc2)nc2ccsc2c1=O,130%
4,Cc1ccc(NC(=O)CSc2nc(-c3ccco3)nc3cc(=O)[nH]n23)cc1C,135%
5,O=c1cc(CSc2n[nH]c(-c3ccccc3)n2)[nH]c2ccccc12,129%
6,CCCNC(=O)Cn1c(=O)n(CC2CCC(C(=O)NC)CC2)c(=O)c2sccc21 (stereo not given),87%
7,Cc1cccc(CNC(=O)CCCN2C(=O)COc3ccc(C)cc32)c1,112%
8,CCOC(=O)c1c(S(=O)(=O)N2CCCC(C(=O)Nc3cccc(C#N)c3)C2)c(C)n(C)c1C (stereo not given),67%
9,CCOc1ccccc1C1Nc2ccccc2-c2nnc(SCc3ccccc3)nc2O1 (stereo not given),44% (active)
10,O=c1[nH]c2ccc(N=Cc3ccc(F)cc3)cc2[nH]1,73%
11,COc1ccc(NC(=O)COc2ccc(S(=O)(=O)NC3CCCCC3)cc2)c(OC)c1,66%
12,CCC(C)c1ccc(OCC(=O)Nc2ccc(-c3nc4ncccc4o3)cc2)cc1 (stereo not given),44%
13,O=c1c(S(=O)(=O)c2ccccc2)cn(Cc2ccccc2)c2cc(N3CCOCC3)c(F)cc12,85%
14,Cc1cc(Nc2ccccc2F)n2nc(Cc3ccc(Cl)cc3)nc2n1,44% (active)
15,CN(C)c1ccc(CNC(=O)CCCN2C(=O)c3cccnc3Oc3ccc(Cl)cc32)cc1,81%
16,O=C(NCn1nc(-c2ccccc2)nc1-c1ccccc1)c1cccnc1,67%
17,Nc1nonc1-c1nc2ccccc2n1CC(=O)Nc1cccc(Cl)c1Cl,66%
18,Cc1ccc2c(c1)C(C)(c1ccccc1)CC(C)(C)N2C(=O)c1ccc(F)cc1 (stereo not given),-4% (active)
19,CCc1nnc2c3ccccc3nc(Nc3ccccc3OC)n12,57%
20,COc1ccc(NC(=O)c2c(NC(=O)c3ccncc3)sc3c2CCC(C(C)(C)C)C3)cc1 (stereo not given),41% (active)
21,COC(=O)CN1C(=O)CSc2ccc(S(=O)(=O)Nc3cccc(C)c3)cc21,101%
22,COc1cccc(NC(=O)CN2CCCN(S(=O)(=O)c3ccc(Br)cc3)CC2)c1,58%
23,CN(CC(=O)Nc1cccc(C#N)c1)S(=O)(=O)c1cc2c(cc1Cl)NC(=O)CO2,109%

row,Structure (SMILES),survival
1,Cc1ccc(S(=O)(=O)NC2(C(F)(F)F)C(=O)Nc3c2c(=O)[nH]c(=O)n3-c2ccccc2)cc1 (stereo not given),89%
2,CCc1ccc(Cn2c(CNS(=O)(=O)c3ccc([N+](=O)[O-])cc3)nc3cccnc32)cc1,8% (active)
3,COc1ccc(C(=O)Nc2nc(-c3ccc(Br)cc3)ns2)cc1,58% (active)
4,COc1ccc(NC(=O)c2csnn2)cc1Cl,86%
5,CCOC(=O)c1ccccc1NC(=O)CN1CCCN(Cc2cc(C)ccc2C)S1(=O)=O,126%
6,COc1cccc(NC(=O)CC(=O)Nc2ccc3nc4n(c(=O)c3c2)CCCCC4)c1,96%
7,N#C/C(=C/Nc1cccc2ccccc12)c1nc2ccccc2o1,54%
8,CCN(CC)c1ccc(NC(=O)CN2C(=O)c3cccnc3Sc3ccccc32)c(C)c1,-2% (active)
9,CCC(=O)N1CCc2cc(Br)cc(S(=O)(=O)NCc3ccccc3)c21,66%
10,CCOC(=O)Cc1ccc(NC(=O)N2CCC(CN3CCCCCC3)CC2)cc1,80%
11,CCCCN(C)C(=O)C1CCCN(c2ncnc3onc(-c4ccc(F)cc4)c23)C1 (stereo not given),77%
12,Cc1cc(C)cc(OCC(=O)Nc2cccc(-c3nc4ccccc4[nH]3)c2)c1,31% (active)
13,COc1ccc(-n2ccn(Cc3ccccc3Cl)c(=O)c2=O)cc1OC,61%
14,CC(C)C(=O)Nc1nc2c(s1)CC(C(C)(C)C)CC2 (stereo not given),92%
15,CN1CCc2nc3sc(C(=O)c4ccc(F)cc4)c(N)c3cc2C1,71%
16,Cc1ccc(-c2cc(C(=O)Oc3ccc(C#N)cc3)no2)cc1C,50%
17,CCOc1cc(C(=O)NCc2nc(-c3cccc(C)c3)no2)cc(OCC)c1OCC,70%
18,Cn1c(=O)n(CCCc2ccccc2)c(=O)c2c1nc1n2CCN1c1ccccc1,75%
19,CCOc1ccc(-n2c(SC(C)C(=O)OC)nc3c([nH]c4ccccc43)c2=O)cc1 (stereo not given),0% (active)
20,CCOc1ccc(CCNC(=O)C2CC(=O)N(CCc3ccc(OC)c(OC)c3)C2)cc1OCC (stereo not given),91%
21,CCOCCCNC(=O)c1ccc2c(c1)NC(=O)C(CS(=O)(=O)Cc1ccc(F)cc1Cl)N2 (stereo not given),88%
